This assay can be described thus: Drug repurposing screens with cells derived from glioblastoma tumor samples (AID 1345199). Further: nearly all actives have a fitted effect of over 40% in size. The conditions noted are these: GBM patient neurospheres viability, ATP luminescence, 48 h. How it is done:
CD133+ cells were isolated from GBM patient biopsies and cultured as neurospheres. Neurospheres from four patients were used to screen the NCATS pharmaceutical collection (NPC) library of approved drugs and bioactive compounds. […] The neurospheres were incubated with drugs for 48 hours in 1536-well format, then assayed with an ATP content cell viability assay. […] These hits were cherry picked to confirm activity in the four original GBM lines screened plus three other slower growing GMB lines (unable to yield enough cells for a full primary screen). Variable activities of the confirmed primary hits in the different GBM patient lines were observed. The patient line 206 responded to the greatest number of compounds and line 923 responded to the least amount of active compounds.

[1] abbreviates: at 20 µM (top of the series), tumour line C.
Setting [2] is: at 21.2 µM (top of the series), tumour line B.
[3] abbreviates: at 21.2 µM (top of the series), tumour line D.
Setting [4] is: at 45.9 µM (top of the series), tumour line B.
Setting [5] is: at 45.9 µM (top of the series), tumour line D.
Setting [6] is: at 46 µM (top of the series), tumour line A.
The mark [7] stands for this setting: at 46.1 µM (top of the series), tumour line C.

Several values for one entry are separate records, joined by “and”; a condition that tells them apart may be missing. Identical values can stand only once. Inconclusive results are not listed. More than one record can exist for a structure, and the calls need not agree. Activity calls are given as the source filed them. The call rests on the fitted dose curve; in most records, active means well fitted inhibition curve with a large enough effect; inconclusive means small, poorly fitted or top-dose-only effect; inactive means flat fitted curve, though single readings scatter.
On the % scale 0 is the no-effect control and ±100 the full control effect; potency means the concentration at half of the fitted maximal effect.

With `Nc1ccc(S(=O)(=O)Nc2ccnn2-c2ccccc2)cc1`, the activity, negative = cell killing under setting [1] is -5.82% (inactive); the activity, negative = cell killing under setting [2] was -5.49% (inactive); the activity, negative = cell killing under setting [3] is -1.62% (inactive); the activity, negative = cell killing (at 21.3 µM (top of the series), tumour line A) was -21.3% (inactive).
As to `N#Cc1ccc(C(c2ccc(C#N)cc2)n2cncn2)cc1`, the activity, negative = cell killing by setting is: under setting [1], -3.52% (inactive); under setting [2], -10% (inactive); under setting [3], -7.94% (inactive).
For `O=NN(CCCl)C(=O)NCCCl`, the activity, negative = cell killing is -7.98% (inactive) under setting [4], -22.2% (inactive) under setting [5], -13.2% (inactive) under setting [6] and -21% (inactive) under setting [7].
Take `Cc1ccc(N(CC2=NCCN2)c2cccc(O)c2)cc1`: the activity, negative = cell killing under setting [4] is -13.6% (inactive) and the activity, negative = cell killing under setting [7] is -7.27% (inactive). Moreover, under “tumour line A”, the Potency is 14.1 µM (active).
With `Cc1c(C)c2c(c(C)c1O)CCC(C)(COc1ccc(CC3SC(=O)NC3=O)cc1)O2` (stereo not given), the activity, negative = cell killing was -4.67% (inactive) under setting [4] and -19.7% (inactive) under setting [7].
For the compound `CCCc1nn(C)c2c(=O)[nH]c(-c3cc(S(=O)(=O)N4CCN(C)CC4)ccc3OCC)nc12`, the activity, negative = cell killing is -8.65% (inactive) under setting [4], -23.3% (inactive) under setting [5] and 12.9% (inactive) under setting [7]. For the setting “tumour line A”, the Potency was 22.4 µM (active).
As for `CC(C)NCC(O)COc1ccc(COCCOC(C)C)cc1` (stereo not given), the activity, negative = cell killing under setting [4] was -9.69% (inactive) and -16.2% (inactive); the activity, negative = cell killing under setting [5] is 1.75% (inactive) and -24.1% (inactive); the activity, negative = cell killing under setting [7] is -2.09% (inactive) and 0.649% (inactive). Where the note is “tumour line A”, the Potency was 11.2 µM (active).
As to `CCCC(CCC)C(=O)O`, the activity, negative = cell killing runs as follows: under setting [4], -7.18% (inactive); under setting [5], -10.3% (inactive); under setting [6], -15.5% (inactive); under setting [7], 0.524% (inactive).
In the case of `N[C@@H]1CONC1=O`, the activity, negative = cell killing under setting [4] was -2.69% (inactive); the activity, negative = cell killing under setting [5] is 4.98% (inactive); the activity, negative = cell killing under setting [6] was -17.4% (inactive); the activity, negative = cell killing under setting [7] was -0.848% (inactive).
For `CCCc1nc2c(C)cc(-c3nc4ccccc4n3C)cc2n1Cc1ccc(-c2ccccc2C(=O)O)cc1`, in that order: -13.6% (inactive), -10.2% (inactive), -16.9% (inactive) and -10.7% (inactive).
Regarding `NCCCC(N)(C(=O)O)C(F)F` (stereo not given), the activity, negative = cell killing is -9.02% (inactive) under setting [4], 7.69% (inactive) under setting [5], -29.6% (inactive) under setting [6] and -4.46% (inactive) under setting [7].

Values taken from PubChem BioAssay (NCATS).
